Tested on: VDR:RXRa (NR concentration 270 nM, RXRa partner concentration 90 nM)
Assay: PBM binding z-score (relative to random genomic background probes); higher = stronger binding; sequences stand for … in GC…GCGATTGACAGCGTAGAATGAAGG
Procedure: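 Protein-binding microarray (Agilent 4x180K custom design, double-stranded 60-nt probes: 5' GC cap, 34-nt variable region, 24-nt constant primer region; full probe sequence given). Purified or IVT nuclear receptor:RXRα heterodimers (3:1 NR:RXRα, mostly 270:90 nM) or homodimers were incubated for 1 h in PBS with 2% milk and no ligand, then detected with Alexa488 antibodies. Fluorescence from o1-orientation probes (~5 replicates averaged) was converted to z-scores against 500 random hg19 background probes. Variable regions are seed direct-repeat (DR0–DR5) sites, all their single-nucleotide variants and half-site ablations.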

Row | Sequence | PBM binding z-score
1 | ATGTCTAGGTAACAAGTTCAGTGAAAGAGAGGAC | 2.14
2 | CCTCCAAGGTCAATGCTAGGTCAGTGAAAGCATT | 4.74
3 | CCTAATGGGCCAAAAAGGTCATTGATGCCGATAA | 5.11
4 | GTACCAAGGTGCATAGGTCGTTGATGAGTAGGCG | 0.717
5 | CAAACTAGGACAAAGGTCAAAGTCGAGCCAACCA | 4.93
6 | TCTCGGAGGCCACGAAAGGTCAGAGCTCGACATC | 3.62
7 | CCTATTAGTTGACCATAAGGGCAACCGCAGCTCG | 0.982
8 | GCGACTGGGGCAAATCAGGTTACCATAAGGTTGG | 0.324
9 | CATACTGGGCCAAAGGTCATTGATTCCAATGCTC | 5.1
10 | CCGACTGGGACAGAAAGGTTACCATACCATCCGG | 0.351
11 | TAGCCTAGGTCATTCATGGGCCAGTATAGAAAGC | 2.16
12 | ACAGACAGGTGAGTGAAGTTAACTCAGCTGGACG | -0.576
13 | GCAGACAGGTGTAACGCAGGTAACTCAGGGTGGC | -0.647
14 | TGAATGAGGTTATAAGATCAGGTAACGTTGCAAA | 1.14
15 | CGTCCAAGGTCAAGGTCAGTCAAAGAGACTCGAA | 4.84
16 | CCTAGTTGGTCAAGGTCACACTCGCTATAGGTAC | 3.99
17 | TCAGACAGGTGAAGCTAACTCAGGTACGCAGTCG | 0.334
18 | ATATGTAGATTATCGGGTCATTCAGTTTGCGCAT | 4.87
19 | CCTAGTTCGTCAAGGTCACACACGCTATAGGTAC | 6.46
20 | CAAACTAGGTCAAGAGATCAAAGTCCGCTTCCCG | 1.59

Row | Sequence | PBM binding z-score
21 | CCAGAAAGGTGAGAAGGTAACTCAGCCTCGATTA | 0.43
22 | AGCCAAAGTTCAGGACGAGGTAACGTAAAGCACG | 2.71
23 | GCTATCAGGCCATTTGGGTCACTCAATGACGGGC | 1.38
24 | CCTGCTAGGTCATGATCAGCTAATCTACAGTATG | 1.41
25 | TTGAGTAGGTTAGTCGGGGCATTCAGCCAACATA | 2.47
26 | CAAACTAGGTCAAGAGGTCAATGTCCGCTTCCCG | 5.64
27 | ATCGAAAGGTCGTGAGGGGAGTATACAGAAAGGC | 3.55
28 | TCTTTTAGTTGATTAGGGCAACCGAAACAGCGGA | 0.986
29 | TCTATCAGGCCAGAGGGTCACTCAAGAGGTACGG | 2.03
30 | TAGCCTAGGTCATTCAGGGGCCAGGATAGAAAGC | 2.94
31 | TCATATTGGTAAAGGTGAAAGTCGAACGATATGA | 0.612
32 | CTTTACGGGTCACTGACAGGTTATAGCATTTGGA | 3.94
33 | CAAACTAGTTCAAAGGTCAAAGTCGAGCCAACCA | 6.02
34 | TCTGGGAGGACACGAAAGGTCAGAGCTCGACATC | 3.35
35 | CCTACTGGGCCAAAGGTCATGGATTCCAATGCTC | 4.85
36 | TCATATAGGTAAATGCTAGGTGAATGTCCGATCT | 0.74
37 | TCGAGTAGGTTAGGGGCATTCAGAATGGCGTCGA | 0.508
38 | TAGCCTAGGTCATGGACCAGTATACCACGCGAAC | 2.13
39 | AGTCAAAGTTGACTAGGTAACGTAAGATTCAGCT | 0.000813
40 | GCCACTGGGGCAAAGCAGGTTACCATAAGGTTGG | -0.0502

Source: the supplement of paper PMC6555819
